# Laboratory results from PubChem BioAssay (NCATS).
# Results filed as inconclusive are left out. Active and inactive are the calls of the source. Calls follow the shape of the dose curve; as a rule, active = well fitted inhibition curve with a large enough effect; inconclusive = small, poorly fitted or top-dose-only effect, or effect the other way; inactive = flat fitted curve, though single readings scatter.
# Biological target: ATP-dependent 6-phosphofructokinase (Trypanosoma brucei brucei) (UniProt O15648)
# Assay: qHTS Assay to Find Inhibitors of T. brucei phosphofructokinase: hit validation (AID 492961);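 also: luminescence reports ADP formed as PFK phosphorylates fructose-6-phosphate with ATP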
# Conditions: T. brucei PFK, ADP-Glo luminescence; series mostly up to 51.4 µM; activity change, negative = inhibition: at the top concentration
# Summary of the method: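 Compounds titrated; %activity normalized to 0x and 1x enzyme controls, curve-fitted. Readout: ADP-Glo luminescence after 45 min room-temperature reaction of 1.25 nM PFK, 0.1 mM ATP, 0.5 mM F6P, pH 8.0.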
# % is scaled to controls: 0 for no effect and ±100 for the full control effect.
# Chain of ATP-dependent 6-phosphofructokinase (Trypanosoma brucei brucei) (O15648 whole entry, looked up): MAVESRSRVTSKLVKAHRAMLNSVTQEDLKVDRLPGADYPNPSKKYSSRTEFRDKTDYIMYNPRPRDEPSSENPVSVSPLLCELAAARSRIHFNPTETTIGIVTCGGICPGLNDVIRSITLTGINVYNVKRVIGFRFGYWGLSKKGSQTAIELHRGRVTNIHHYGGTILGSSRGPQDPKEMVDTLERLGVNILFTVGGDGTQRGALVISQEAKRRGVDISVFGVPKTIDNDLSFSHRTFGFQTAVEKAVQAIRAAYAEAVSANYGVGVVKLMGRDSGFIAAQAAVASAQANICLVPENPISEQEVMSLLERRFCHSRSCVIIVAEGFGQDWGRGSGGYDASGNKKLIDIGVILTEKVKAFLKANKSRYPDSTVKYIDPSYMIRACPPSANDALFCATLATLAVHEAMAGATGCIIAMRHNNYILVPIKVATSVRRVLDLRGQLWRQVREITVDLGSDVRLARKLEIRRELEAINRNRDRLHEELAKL
row,Compound,"activity change, negative = inhibition"
1,O=C1CSC2(CCN(CCCN3c4ccccc4Sc4ccc(Cl)cc43)CC2)N1,-0.387% (inactive)
2,O=S(=O)(O)c1cc(O)c2c(N=Nc3ccc(Nc4ccccc4)c4c(S(=O)(=O)O)cccc34)cc(S(=O)(=O)O)cc2c1,-24.3% (inactive)
3,CCCCC(C)(O)C/C=C/[C@H]1[C@H](O)CC(=O)[C@@H]1CCCCCCC(=O)OC (some centres undefined),1.84% (inactive)
4,O=C(O)CN(CCN(CC(=O)O)CC(=O)O)CC(=O)O,0.159% (inactive)
5,C[C@]12CCC(=O)C=C1CC[C@@H]1[C@@H]2[C@@H](O)C[C@@]2(C)[C@H]1CC[C@]2(O)C(=O)COP(=O)(O)O,-12.4% (inactive)
6,Cc1cn([C@H]2C[C@H](O)[C@@H](CO)O2)c(=O)[nH]c1=O,-1.83% (inactive)
7,C#C[C@]1(O)CC[C@H]2[C@@H]3CCC4=CCCC[C@@H]4[C@H]3C(=C)C[C@@]21CC,0% (inactive)
8,CC1=C(/C=C/C(C)=C/C=C/C(C)=C/C=C/C=C(C)/C=C/C=C(C)/C=C/C2=C(C)CCCC2(C)C)C(C)(C)CCC1,4.43% (inactive)
9,CC(=O)Oc1c(C)cc(OCC(O)CNC(C)C)c(C)c1C (centres undefined),-7.91% (inactive)
10,O=C(Nc1ccc(Br)cc1)c1cc(Br)c(Br)s1,-5.31% (inactive)
11,Cc1cc(C(=O)NNCc2ccccc2)no1,3.76% [at 24.3 µM] (inactive)
12,CO[C@H]1C[C@@H]2CC[C@@H](C)[C@@](O)(O2)C(=O)C(=O)N2CCCC[C@H]2C(=O)O[C@H]([C@H](C)C[C@@H]2CC[C@@H](OCCO)[C@H](OC)C2)CC(=O)[C@H](C)/C=C(\C)[C@@H](O)[C@@H](OC)C(=O)[C@H](C)C[C@H](C)/C=C/C=C/C=C/1C,15.7% (inactive)
13,O=C(Nc1cccc(C(F)(F)F)c1)c1cc(Br)cc(Br)c1O,-8.56% (inactive)
14,COC(F)(F)C(Cl)Cl,-7.74% (inactive)
15,CC(NNC(=O)c1ccccc1)c1ccccc1 (centres undefined),8.59% (inactive)
16,CC1(C)C(C=C(Cl)Cl)C1C(=O)OCc1cccc(Oc2ccccc2)c1 (centres undefined),0% (inactive)
17,CC(C)(C)C(=O)OCOC(=O)[C@@H]1N2C(=O)[C@@H](N=CN3CCCCCC3)[C@H]2SC1(C)C,10.7% [at 24.3 µM] (inactive)

row,Compound,"activity change, negative = inhibition"
1,CCCCCCCC(=O)O,0.283% (inactive)
2,CC1=C(/C=C/C(C)=C/C=C/C(C)=C/C=C/C=C(C)/C=C/C=C(C)/C=C/C2=C(C)C(=O)CCC2(C)C)C(C)(C)CCC1=O,-10.4% (inactive)
3,CO[C@H](C(=O)[C@@H](O)[C@@H](C)O)C1Cc2cc3cc(O[C@H]4C[C@@H](O[C@H]5C[C@@H](O)[C@H](O)[C@@H](C)O5)[C@@H](O)[C@@H](C)O4)c(C)c(O)c3c(O)c2C(=O)[C@H]1O[C@H]1C[C@@H](O[C@H]2C[C@@H](O[C@H]3C[C@](C)(O)[C@H](O)[C@@H](C)O3)[C@H](O)[C@@H](C)O2)[C@H](O)[C@@H](C)O1 (some centres undefined),-13.1% (inactive)
4,CCCC(=O)O[C@]1(C(=O)CCl)[C@H](C)C[C@@H]2[C@H]3CCC4=CC(=O)C=C[C@]4(C)[C@@]3(F)C(=O)C[C@@]21C,0% (inactive)
5,COCC(=O)Nc1cc(Sc2ccccc2)ccc1N=C(NC(=O)OC)NC(=O)OC,4.04% (inactive)
6,C=C1C(=CC=C2CCC[C@@]3(C)[C@@H]2CC[C@H]3[C@H](C)CCCC(C)C)C[C@@H](O)C[C@@H]1O,0% (inactive)
7,CC(=O)Oc1cc(C)c(OC(C)=O)c2ccccc12,-1.67% (inactive)
8,CN1C(=O)CN2CCc3ccccc3C2c2cc(Cl)ccc21 (centres undefined),0.446% (inactive)
9,CCCCCCCCCCCCCCCC(=O)OCC(COC(=O)CCCCCCCCCCCCCCC)OC(=O)CCCCCCCCCCCCCCC,-2.08% (inactive)
10,CC(C(=O)O)c1ccc(N2Cc3ccccc3C2=O)cc1 (centres undefined),-9.48% (inactive)
11,CC(O)CO (centres undefined),0.269% (inactive)
12,CCCCCCCCCCCC[n+]1ccc2ccccc2c1,4.19% (inactive)
13,O=CCCCC=O,-5.49% (inactive)
14,C#CCOc1ccc2c(C)cc(=O)oc2c1,8.19% (inactive)
15,C=CCSSSCC=C,9.54% (inactive)
16,C[C@H]1C[C@H]2[C@@H]3CCC4=CC(=O)C=C[C@]4(C)[C@@]3(F)[C@@H](O)C[C@]2(C)[C@@]1(O)C(=O)CO,-0.413% (inactive)
17,CCOC(C)=O,2.11% (inactive)
